Compound activity (PubChem BioAssay)
In the library only some 7.6% were active in any assay of this set; here they are far more common.
NS3h inh CB = blocks HCV NS3 helicase binding to DNA; hit rate 1.6% among 16,000; NS3h Cy5-dT15 DNA binding, fluorescence polarization; AID 687043; inhibition, % at 100 µM;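 active = inhibition above the average over every tested compound plus 3 SD, cut at about 40% in these data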
Cy5 interf NS3h = enhances or quenches Cy5 fluorescence in NS3h assay. Cy5-dT15 DNA with NS3h, fluorescence interference; actives lie on both sides; signal over control mean, under 1 quenches. fluorescence interference ratio at 100 µM. hit rate 6% among 16,000. AID 720488;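 active = compound fluorescence over control fluorescence at most 0.8, a quencher, or at least a set upper limit, an enhancer; inactive = ratio between 0.8 and the set upper limit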
NS3h confirm = confirmation of hepatitis C virus NS3 helicase inhibitors; shares compounds with NS3h inh CB; NS3h binding to Cy5-dT15 DNA, fluorescence polarization; inhibition, % at 100 µM; hit rate 20% among 240; AID 720485;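 active = percent inhibition of 50% or more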
SSB FP counter = E. coli SSB-DNA binding inhibition, NS3h counter-screen; shares compounds with NS3h inh CB; E. coli SSB binding Cy5-dT15, fluorescence polarization; inhibition, % at 100 µM; hit rate 40% among 240; AID 720486;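 active = inhibition of at least 50%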;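 note: displacers lower Cy5 polarization so higher inhibition means more SSB displaced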
Target sequence (P0AGE0 whole entry, looked up): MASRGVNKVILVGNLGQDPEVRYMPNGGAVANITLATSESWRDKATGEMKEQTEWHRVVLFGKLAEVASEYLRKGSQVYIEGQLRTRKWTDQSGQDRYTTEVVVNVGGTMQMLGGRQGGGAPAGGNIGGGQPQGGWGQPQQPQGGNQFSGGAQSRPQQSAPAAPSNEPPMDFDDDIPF
Cy5 SSB fluor CB = counter-screen for HCV NS3 helicase inhibitors: fluorescence interference | shares compounds with NS3h inh CB | Cy5-dT15/E. coli SSB fluorescence interference; actives lie on both sides | fluorescence interference ratio at 100 µM | hit rate 8% among 240;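 active = fluorescence interference ratio at or above 1.2, signal boosting, or at or below 0.8, signal quenching; inactive = ratio between 0.8 and 1.2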
Cy5 interf conf = Cy5 fluorescence interference, confirmation counter-screen; shares compounds with NS3h inh CB; Cy5-dT15 DNA/NS3h fluorescence interference counterscreen; fluorescence interference ratio at 100 µM, hits read low; hit rate 44% among 240; AID 720489;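 active = fluorescence interference ratio at or below 0.8 quencher or at or above a set limitenhancer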
Large screens that a line does not name were inactive (follow-up assays come after a bar, where shown).

COc1cccc(OCC(=O)Nc2ccc3c(c2)OCCO3)c1	none
Cc1cccc(N2C(=O)NC(=O)/C(=C\c3ccc(O)c(Cl)c3)C2=O)c1	NS3h inh CB 65 | NS3h confirm inactive | SSB FP counter inactive | Cy5 SSB fluor CB inactive | Cy5 interf conf inactive
O=C(/C=C/c1ccc(Cl)cc1)Nc1ccccc1C(F)(F)F	none
O=C1/C(=C\c2ccc(-c3cccc(Cl)c3)o2)SC(=S)N1CCS(=O)(=O)O	NS3h inh CB 84 | NS3h confirm inactive | SSB FP counter 98 | Cy5 SSB fluor CB inactive | Cy5 interf conf inactive
CCCCc1ccc(/C=C2\C(=O)c3ccccc3C(O)=C2C(=O)OCC)cc1	none
O=C1NN(c2ccccc2)C(=O)/C1=C/c1ccc([N+](=O)[O-])o1	NS3h inh CB 82, Cy5 interf NS3h 0.77 | NS3h confirm 52 | SSB FP counter 117 | Cy5 SSB fluor CB inactive | Cy5 interf conf inactive
COc1ccccc1C=C1C(=O)NC(=S)N(c2ccccc2F)C1=O	none
CN1C(=O)/C(=C/c2ccc(-c3ccc(C(=O)O)cc3)o2)SC1=S	NS3h inh CB 76, Cy5 interf NS3h 1.2 | NS3h confirm inactive | SSB FP counter inactive | Cy5 SSB fluor CB inactive | Cy5 interf conf inactive
O=C1NN(c2ccccc2)C(=O)/C1=C/c1ccc(-c2ccc(C(=O)O)cc2)o1	none
CCOC(=O)COc1ccc(/C=C2/C(=O)NN(c3ccc(I)cc3)C2=O)cc1OC	none
NC1=NN(c2ccc(N)cc2)CC1	NS3h inh CB active, Cy5 interf NS3h 0.076 | NS3h confirm 90 | SSB FP counter 100 | Cy5 SSB fluor CB 0 | Cy5 interf conf 0.072
CC(CNC(=O)c1ccc(Br)cc1)CN(C)C (stereo not given)	none
CN1C(=O)C(=O)N(CC(=O)NCc2ccco2)C1=O	NS3h inh CB 74, Cy5 interf NS3h 0.75 | NS3h confirm inactive | SSB FP counter inactive | Cy5 SSB fluor CB 0.77 | Cy5 interf conf inactive
CCOc1ccc(C(=O)Nc2cc(OC)ccc2OC)cc1[N+](=O)[O-]	NS3h inh CB 89 | NS3h confirm inactive | SSB FP counter inactive | Cy5 SSB fluor CB inactive | Cy5 interf conf inactive
O=C1NN(c2ccccc2)C(=O)/C1=C/c1ccc(Br)o1	NS3h inh CB 94 | NS3h confirm 52 | SSB FP counter 107 | Cy5 SSB fluor CB inactive | Cy5 interf conf 0.79
COC(=O)CNC(=O)c1cccc([N+](=O)[O-])c1	none
COc1ccc(NC(=O)COc2cccc3ccccc23)c(OC)c1	none
CCCCCCN1C(=O)C(O)=C(C(C)=O)C1c1ccc([N+](=O)[O-])cc1 (stereo not given)	none
Cc1ccc2c(c1)C1C=CCC1C(C(=O)O)N2 (stereo not given)	NS3h inh CB 94, Cy5 interf NS3h 1.2 | NS3h confirm 75 | SSB FP counter 106 | Cy5 SSB fluor CB 1.4 | Cy5 interf conf inactive
COC(=O)c1cc(-c2ccc(/C=C(\C#N)c3nc4ccccc4[nH]3)o2)ccc1Cl	none
O=C1C(=O)N(c2nc3ccccc3s2)C(c2ccccc2Cl)C1=C(O)c1ccccc1 (stereo not given)	none | NS3h confirm inactive | SSB FP counter inactive | Cy5 SSB fluor CB inactive | Cy5 interf conf 0.76
O=C1C(=O)N(c2nc3ccccc3s2)C(c2ccccc2F)C1=C(O)c1ccccc1 (stereo not given)	none
Cc1ccc(C2Nc3ccccc3NC3=C2C(=O)CC(c2ccccc2)C3)cc1 (stereo not given)	none
O=C(Nc1ccc(F)c([N+](=O)[O-])c1)c1ccc2ccccc2c1	Cy5 interf NS3h 0.73 | NS3h confirm inactive | SSB FP counter 50 | Cy5 SSB fluor CB 0.7 | Cy5 interf conf 0.78
O=c1oc(-c2cccs2)nc2sc3c(c12)CCCCC3	none
O=c1oc2ccccc2c(O)c1C=C1C=Nc2ccccc21	NS3h inh CB 46 | NS3h confirm inactive | SSB FP counter inactive | Cy5 SSB fluor CB inactive | Cy5 interf conf inactive
O=C(NC(=S)Nc1ccc2oc(-c3cc(I)ccc3Cl)nc2c1)c1ccco1	none
Cc1ccccc1N1C(=O)C(O)=C(C(=O)/C=C/c2ccccc2)C1c1ccc(Br)cc1 (stereo not given)	none
O=C1NC(=O)N(c2ccc(Cl)cc2)C(=O)/C1=C/c1cc(Br)c(O)c([N+](=O)[O-])c1	none | NS3h confirm inactive | SSB FP counter 76 | Cy5 SSB fluor CB inactive | Cy5 interf conf inactive
CN1C(=O)NC(=O)/C(=C\c2ccc(Cl)cc2Cl)C1=O	NS3h inh CB 74 | NS3h confirm inactive | SSB FP counter inactive | Cy5 SSB fluor CB inactive | Cy5 interf conf inactive
O=C1NC(=O)N(c2ccc(Cl)cc2)C(=O)/C1=C/c1ccc(-c2ccccc2C(=O)O)o1	NS3h inh CB 44 | NS3h confirm 56 | SSB FP counter inactive | Cy5 SSB fluor CB inactive | Cy5 interf conf inactive
CC(=O)N/C(C)=C1\C(=O)CC2C1C2(C)C (stereo not given)	none
CC(=O)c1ccc(NC(=O)c2ccc(-c3ccc(Br)cc3)o2)cc1	none
Cc1ccc(C)c(COc2ccc3ccc(=O)oc3c2)c1	none
CC1=NN(c2cccc(Cl)c2)C(=O)/C1=C/C=C/c1cccc([N+](=O)[O-])c1	none
CC(O)c1ccc(NC(=O)c2cnn3c2NC(c2cccs2)CC3C(F)(F)F)cc1 (stereo not given)	none
Cc1ccc(SCCNC(=O)CN(c2ccccc2C)S(C)(=O)=O)cc1	none
Cc1cccc2sc(NC(=O)c3ccccc3C(=O)O)nc12	none
CCOc1ccc2nc(SCC(=O)NC(C)c3ccccc3)sc2c1 (stereo not given)	none
Cc1ccc(C2CC(C(F)(F)F)n3nc(C(=O)N4CCN(c5ccc(F)cc5)CC4)cc3N2)cc1 (stereo not given)	none
CCC1=NN(C(=O)c2ccncc2)C(O)(c2ccc(Br)cc2)C1 (stereo not given)	none
Cc1cc(C)cc(N2C(=O)NC(=O)/C(=C\c3ccc(O)c(Br)c3)C2=O)c1	none | NS3h confirm inactive | SSB FP counter inactive | Cy5 SSB fluor CB inactive | Cy5 interf conf 0.75
CN1C(=O)C(=Cc2c(Cl)cccc2Cl)C(=O)N(C)C1=O	NS3h inh CB 42 | NS3h confirm inactive | SSB FP counter inactive | Cy5 SSB fluor CB inactive | Cy5 interf conf inactive
NS(=O)(=O)c1ccc(NC(=S)NC(=O)c2ccccc2)cc1	NS3h inh CB 50 | NS3h confirm inactive | SSB FP counter 83 | Cy5 SSB fluor CB inactive | Cy5 interf conf inactive
CN1/C(=C\C=N/Nc2ccc([N+](=O)[O-])cc2)C(C)(C)c2ccccc21	none
O=C1c2ccccc2NC(c2cccc(O)c2)N1Cc1ccco1 (stereo not given)	none
Cc1cccc(N2C(=O)C(=O)C(=C(O)c3ccccc3)C2c2ccc([N+](=O)[O-])cc2)c1 (stereo not given)	none
Cc1ccccc1OCCOc1ccc(/C=c2\sc3nc4ccccc4n3c2=O)cc1	none
CCOC(=O)C(C#N)=C1CCCCCC1	none
